This excerpt belongs to a sample that is enriched for hits.
Pf Dd2 growth: inhibitors of Plasmodium falciparum Dd2 growth; P. falciparum Dd2 growth, SYBR Green, 72 h; Potency, µM (highest dose often 28.9 µM), inactives show top-dose activity, negative = inhibition, usual class: inhibitors; 120,000 tested, 4.3% active; active = well fitted inhibition curve with a large enough effect;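 also: plate controls were DMSO vehicle for no effect and reference drug for full effect; nearly all actives have a fitted effect of over 65% in size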
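Readout: SYBR Green fluorescence, 485 nm excitation, 535 nm emission, after ~16 h lysis at 37C. Before that, Dd2-infected red cells (2.5% hematocrit) grew 72 h with compound, 29 uM top final concentration.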
* = called active by the depositor; i = inactive; [ ] = remark or other dose. Potency is read from the fitted curve at half-maximal effect.

SMILES	Pf Dd2 growth
CCOc1ccc(CN(CCc2ccc3c(c2)OCO3)Cc2cccc(Br)c2)cc1	3%
CCOc1ccccc1NC(=O)c1c(NCc2sccc2C)sc2c1CCCCC2	13µM*
CCN(CC)c1cc2c(cc1F)c(=O)c(S(=O)(=O)c1ccccc1)cn2C	-23%
COc1ccc(-c2cc3c(ccn3C(C)C)c(C(=O)NCc3c(C)cc(C)[nH]c3=O)n2)cn1	6.3µM*
CCCn1cc(S(=O)(=O)c2ccc(OC)cc2)c(=O)c2cc(F)c(N3CCCC(C)C3)cc21 (configuration not stated)	11µM*
O=C1NC2(CCN(Cc3ccsc3)CC2)COc2ccccc21	3.2µM*
COC[C@@H]1CN(c2ncccn2)C[C@H]1C(=O)O	7%
COc1ccccc1NC(=O)C1=C(C)Nc2c(C(=O)Nc3ccc(F)cc3)cnn2C1c1ccc(Cl)cc1 (configuration not stated)	8.9µM*
Cc1ccncc1C(=O)N1CCCN(S(=O)(=O)c2ccccc2)CCC(=O)NCC1	-6%
c1cc2c(cc1OC1CN(CC3CC3)C1)OCO2	-2%[44.1 µM]
COc1ccc(OCC(=O)N(Cc2cccs2)c2ccc(OC)cc2)cc1	-20%
N#Cc1ccc(C(=O)Nc2ccc3n(c2=O)C[C@H]2C[C@@H]3CN(C(=O)c3ccccn3)C2)cc1	-23%
COc1ccc(-n2c(C)c(C(C)=O)c3cc(OC(=O)COc4ccccc4)ccc32)cc1	-18%
COc1cc(Cl)ccc1C(=O)NC1CCc2nn(CC3CC3)c(=O)n2CC1 (configuration not stated)	27%
COC(=O)Cn1c(SCCOc2ccccc2Cl)nc2ccccc21	22%
Cc1ccc2c(C(=O)N3CCOCC3)cc(NC(=O)C3CCC3)cc2n1	-3%
Cc1oc(C(O)c2cccc(O)c2)nc1C(=O)Nc1ccc2[nH]c(=O)oc2c1 (configuration not stated)	i
O=C(Nc1ccc(-c2nnc3n2CCCC3)cc1)Nc1ccccc1F	-17%
CN(c1ccccc1)c1ccc2nnc(-c3cc(C(=O)NC4CCOCC4)ccn3)n2n1	-22%[44.1 µM]
O=C1CCCCC(C(=O)NCCCN2CCc3ccccc3C2)N1 (configuration not stated)	-13%
COc1ccc(NC(=O)[C@@H]2C[C@@H](c3ccc(F)cc3)N([S+](=O)([O-])c3ccccc3)C2)cn1	-24%
CC1=C(C(=O)OC(C)C)C(c2ccc([N+](=O)[O-])cc2)N2C(CC(=O)N3CCCC3)=CSC2=N1 (configuration not stated)	2.8µM*
CCCN(CC1CCOC1)S(=O)(=O)c1ccc(F)c(Cl)c1 (configuration not stated)	i[5.79 µM]
CCn1cnnc1CCNC(=O)c1cc(-c2ccc(C)cc2)nc2ccccc12	-11%
CC(C(=O)NCC1CCCO1)N1C(=O)COc2ccc(C(=O)COc3ccc(F)cc3F)cc21 (configuration not stated)	i
SMILES	Pf Dd2 growth
CCC(C)n1cnc2cccnc21 (configuration not stated)	24%[44.1 µM]
Cc1ccc(CSc2nc3ccncc3n2Cc2nc(-c3ccc(Cl)cc3)oc2C)cc1	5%
COc1ccc(C2Nc3ccccc3-c3cc(C)nn32)cc1OC (configuration not stated)	8%
COc1ccc(CN2C(=O)[C@@H]3C[C@@H](CN3C3CCCC3)Oc3ccccc32)cc1	10µM*
O=C(O)CCCC(=O)N1Cc2ccccc2CC2(CCCCN2Cc2ccncc2)C1 (configuration not stated)	7%
O=C(NCc1cccc(C(F)(F)F)c1)C1(CCO)CCN(c2ncccn2)C1 (configuration not stated)	-9%
COc1ccc(S(=O)(=O)N2C[C@@H]3C[C@H](C2)c2ccc(NS(=O)(=O)c4cccs4)c(=O)n2C3)cc1	3%
CC[C@H]1CN(C(=O)Nc2cccc(OC)c2)CC[C@H]1CC(=O)NCc1cccnc1	1%[44.1 µM]
O=C(O)C1CCCN(c2cn[nH]c(=O)c2)C1 (configuration not stated)	-7%
c1csc(CN2Cc3[nH]cnc3C[C@H]2c2nc(-c3ccncc3)no2)c1	i
O=C(c1ccccc1Br)N1CCCN(C(=O)C2CC2)c2ccccc21	-23%
Cc1cc(C(F)(F)F)nc(CNc2cc(C)nc3c(C)c(C)nn23)n1	11%
CC(=O)c1cccc(Nc2c3c(nc4nc(-c5cccs5)nn24)CCCC3)c1	11µM*
Cc1ccc(S(=O)(=O)c2cn(Cc3ccccc3)c3cc(N4CCCC4)c(F)cc3c2=O)cc1C	10µM*
Cc1ccc(O)c(-c2n[nH]c3c2C(c2ccccc2F)N(Cc2ccco2)C3=O)c1 (configuration not stated)	4.5µM*
Cc1nc(C(=O)N2C[C@@H](COCC3CC3)[C@H](c3ccncc3)C2)co1	-18%
COc1ccccc1NC(=O)Cn1c(=O)c(-c2noc(C)n2)c2n(c1=O)CCCCC2	-16%
CC(=O)N[C@H]1CCN(CCC(=O)Nc2ccc(F)c(Cl)c2)C1	-5%
O=C(NCCc1ccccc1)c1ccc(CSc2nc3cccnc3n2Cc2ccccc2F)cc1	8.9µM*
Cc1ccccc1CN1CC[C@H](c2nnc(-c3cncn3C)o2)C1	0%[44.1 µM]
COc1ccc(C(=O)NCc2nnc3ccc(-c4ccc(Cl)cc4)nn23)cc1OC	i
CCN1CCN(C(=O)Cn2cccc(OC)c2=O)CC1(C)C	-9%
CCn1cc(C(=O)N2CCN(c3ccc(F)cc3)CC2)c(=O)c2cc(S(=O)(=O)N(C)C3CCCCC3)ccc21	-8%
Cc1cc2nn(-c3ccccc3)nc2cc1NC(=O)c1cccc2c(Cl)cccc12	46%
COc1ccc(CC(=O)N[C@@H]2CN(C)C[C@H]2CN(C)C)cc1OC	35%
SMILES	Pf Dd2 growth
CCC(C)NC(=O)Cc1csc2nc(C)c(-c3cc(C)n(-c4ccc(C)cc4)n3)c(=O)n12 (configuration not stated)	i
O=C(C1CCC1)N1CCC(c2noc(-c3ccncc3)n2)C1 (configuration not stated)	i[5.79 µM]
CCCn1cc(S(=O)(=O)c2ccccc2)c(=O)c2cc(F)c(N3CCCCCC3)cc21	11µM*
Cc1ccccc1NC(=O)N1CCc2c(c3cc(F)ccc3n2C)C1	i
CCn1ncc(N2CCC(NC(=O)Cc3ccsc3)CC2)cc1=O	-5%
O=c1[nH]c(C2CCCN(Cc3ccccc3)C2)nn1-c1ccc(Cl)cc1 (configuration not stated)	i
Cc1ccc(S(=O)(=O)Nc2ccc(C)n(CC(=O)NCc3ccccc3)c2=O)cc1	6%
CCN(CC)[C@H]1[C@@H]2OC[C@@H](O2)[C@@H](NCc2ccc(OC(F)(F)F)cc2)[C@@H]1O	i
CN1CCN(C(=O)CN2CC3CC(C2)[C@H]2CCCC(=O)N2C3)CC1 (some centres not stated)	-4%
O=C(Nc1ccccc1)c1cnc2n1CCN(Cc1cccc(O)c1)CC2	-19%[44.1 µM]
COC[C@@H]1CN(C(=O)c2ccc(OC)c(F)c2)C[C@H]1C(N)=O	17%
CCCC1=Nc2cc(C(=O)NC(C)c3ccccc3)ccc2Sc2ccc(C)cc21 (configuration not stated)	-14%
CCOc1ccc(C(=O)c2cn(Cc3ccc(Cl)cc3)c3cc(OC)c(OC)cc3c2=O)cc1	7.9µM*
CC(C)(Oc1nn(CC2CCOCC2)c2ccccc12)C(=O)NC1CCOCC1	-8%[44.1 µM]
CC(C)c1nc2nccc(-c3ccsc3)n2n1	-9%
COc1cccc(-c2cc3c(=O)n(CCNC(=O)c4cc(C)cc(C)c4)ccn3n2)c1	-7%
Cc1ccc(C(=O)N2CCC(n3c(=O)[nH]c4ccccc43)CC2)cc1	1%[44.1 µM]
N#Cc1ccc(S(=O)(=O)N2CCCCCNC(=O)[C@@H]3CCCC[C@@H]32)cc1	10%
COc1ccc2c(c1)OCC(CNC(=O)CN1CCOCC1)C2 (configuration not stated)	-6%
Cc1ccc(NC(=O)Cn2cc3c(n2)CCCC3)c(C)c1	3%
CCc1nncn1C1CCN(S(=O)(=O)c2ccc(OC)cc2)CC1	i
